Tests used:
Assay in all cases: PBM binding z-score (relative to random genomic background probes); higher = stronger binding; sequences stand for … in GC…GCGATTGACAGCGTAGAATGAAGG
[1] = test system: FXR:RXRa (NR concentration 270 nM, RXRa partner concentration 90 nM)
Procedure, shortened: (§1)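 Regression normalization was applied to scanned fluorescence from custom Agilent 4×180K protein-binding microarrays. Before scanning, arrays were incubated 1 h with ligand-free nuclear receptor dimers, and binding was detected with antibodies against each partner (one per run). Binding z-scores use the random background probes as reference.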

[2] = test system: LXRa:RXRa (NR concentration 270 nM, RXRa partner concentration 90 nM)
Procedure, shortened: as §1

[3] = test system: LXRa homodimer (NR concentration 270 nM)
Procedure, shortened: as §1

[4] = test system: LXRb:RXRa (NR concentration 270 nM, RXRa partner concentration 90 nM)
Procedure, shortened: as §1

[5] = test system: LXRb homodimer (NR concentration 270 nM)
Procedure, shortened: as §1

[6] = test system: PPARa:RXRa (NR concentration 270 nM, RXRa partner concentration 90 nM)
Procedure, shortened: as §1

[7] = test system: PPARg:RXRa (NR concentration 180 nM, RXRa partner concentration 90 nM)
Procedure, shortened: as §1

[8] = test system: PPARg:RXRa 270nM:90nM, anti-RXR (NR concentration 270 nM, RXRa partner concentration 90 nM)
Procedure, shortened: as §1

[9] = test system: PPARg:RXRa 30nM:10nM, anti-RXR (NR concentration 30 nM, RXRa partner concentration 10 nM)
Procedure, shortened: as §1

[10] = test system: PPARg:RXRa 90nM:30nM, anti-RXR (NR concentration 90 nM, RXRa partner concentration 30 nM)
Procedure, shortened: as §1

[11] = test system: PPARg:RXRa DBDmut IVT, anti-RXR (DBD mutation: RXRa K156A/R161A, NR concentration 270 nM, RXRa partner concentration 90 nM)
Procedure, shortened: as §1

[12] = test system: PPARg:RXRa IVT, anti-PPARg (NR concentration 270 nM, RXRa partner concentration 90 nM)
Procedure, shortened: as §1

[13] = test system: PPARg DBDmut:RXRa IVT, anti-PPARg (DBD mutation: PPARg1 K132A/R137A, NR concentration 270 nM, RXRa partner concentration 90 nM)
Procedure, shortened: as §1

[14] = test system: PPARg DBDmut IVT, anti-PPARg (DBD mutation: PPARg1 K132A/R137A, NR concentration 270 nM)
Procedure, shortened: as §1

[15] = test system: PPARg homodimer (NR concentration 180 nM)
Procedure, shortened: as §1

[16] = test system: PXR:RXRa (NR concentration 270 nM, RXRa partner concentration 90 nM)
Procedure, shortened: as §1

[17] = test system: PXR homodimer (NR concentration 270 nM)
Procedure, shortened: as §1

[18] = test system: RARa:RXR (NR concentration 270 nM, RXRa partner concentration 90 nM)
Procedure, shortened: as §1

[19] = test system: RARa homodimer (NR concentration 270 nM)
Procedure, shortened: as §1

[20] = test system: RARb:RXRa (NR concentration 270 nM, RXRa partner concentration 90 nM)
Procedure, shortened: as §1

| Sequence | PBM binding z-score [1] | PBM binding z-score [2] | PBM binding z-score [3] | PBM binding z-score [4] | PBM binding z-score [5] | PBM binding z-score [6] | PBM binding z-score [7] | PBM binding z-score [8] | PBM binding z-score [9] | PBM binding z-score [10] | PBM binding z-score [11] | PBM binding z-score [12] | PBM binding z-score [13] | PBM binding z-score [14] | PBM binding z-score [15] | PBM binding z-score [16] | PBM binding z-score [17] | PBM binding z-score [18] | PBM binding z-score [19] | PBM binding z-score [20] |
| --- | --- | --- | --- | --- | --- | --- | --- | --- | --- | --- | --- | --- | --- | --- | --- | --- | --- | --- | --- | --- |
| CCAGACAGGTGAATGGTAACTCAGTCTGGTACGC | -0.448 | -0.493 | -0.271 | -0.246 | -0.723 | 0.129 | 0.419 | 0.128 | -0.647 | -0.216 | 0.897 | 0.735 | -0.452 | -0.717 | 0.288 | -0.4 | -0.302 | -0.379 | -0.0506 | 0.381 |
| CGACCAAGGTCAGCAGGTCAGTGAAAGCGACGTG | 5.71 | 3.43 | -0.15 | 2.77 | -0.923 | 4.85 | 4.53 | 4.43 | 1.12 | 3.02 | 2.72 | 3.64 | -0.557 | -0.609 | 2.7 | 3.18 | -0.228 | 4.62 | 0.262 | 5.02 |
| ACAGACAGGTGAGTGTAGGTAACTCAGCTGGACG | 0.257 | -0.0272 | -0.446 | -0.538 | -0.878 | 0.215 | 0.458 | 0.248 | -0.279 | -0.0696 | 0.831 | 1.24 | -0.529 | -0.0544 | 0.128 | -0.121 | 0.0184 | 0.216 | 0.676 | 0.392 |
| TCGAGTAGGTTAGTCGGGGCCTTCAGCCAACATA | -0.352 | -0.131 | -0.672 | 0.0154 | -1.21 | 0.259 | -0.8 | 0.291 | 0.448 | 0.62 | 1.83 | 1.08 | -1.4 | -0.48 | -0.555 | -0.49 | -0.597 | -0.0225 | -1.38 | 0.0952 |
| CCGAGTAGGTTATGAGGCATTCAGGCAACGGTGA | -0.0177 | 0.0841 | -0.0523 | -0.158 | -0.156 | 1.02 | 1.3 | 2.22 | 0.331 | 1.44 | 2.79 | 2.1 | -0.794 | -0.318 | 0.571 | -0.101 | -0.42 | 0.567 | -0.00223 | 0.501 |
| GGAACGAGGGCAAGTTGATGGCAGAGTTTGATGG | 0.782 | 0.592 | -0.0865 | -0.0137 | -0.434 | 1.55 | 0.994 | 0.903 | -0.146 | 0.602 | 3.55 | 2.56 | -0.155 | -0.96 | 0.499 | 0.948 | 0.748 | 0.523 | -0.279 | 2.47 |
| ATCGAAAGGTCGTGAGGTGCGTATACAGAAAGGC | 5.17 | 3.73 | -0.157 | 2.99 | -0.0634 | 5.18 | 3.39 | 3.76 | 1.13 | 2.4 | 0.0193 | 1.75 | 0.734 | 0.404 | 1.37 | 2.98 | 0.197 | 3.01 | 0.318 | 3.85 |

Source: the supplement of paper PMC6555819
